# Bioassay records: PubChem BioAssay, National Center for Advancing Translational Sciences (NCATS)
# SW480 rereplic: DNA re-replication induction in SW480 cells; SW480 DNA re-replication, Hoechst DNA content imaging, 48 h; Potency, µM (titrated, usually from 46.1 µM), for the others: at the top dose re-replication activation, usual class: activators; actives 1.8% (n = 340,000); further: % of control where 0% means no effect; nearly all actives have a fitted effect of over 55% in size
#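 Treated cells incubate 48 hr (37 C, 5% CO2), are stained 40 min with Hoechst, and nuclear fluorescence is enumerated; a rise in nuclei with high DNA signal marks re-replication.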
# VP16 counter: Gal4-VP16 reporter inhibition counter-screen; Drosophila S2 Gal4-VP16 UAS-luciferase, luminescence, 20 h; Potency, µM (top dose mostly 53.6 µM), for inactives: top-dose activity, negative = inhibition, usual class: inhibitors; actives 3.5% (n = 310,000); AID 2546;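 further: Gal4-VP16 expression switched on by copper sulfate through the metallothionein promoter; on the % scale 0 is the no-effect control and ±100 the full control effect; nearly all actives have a fitted effect of over 50% in size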
# KB-V1 cytotox: KB-V1 MDR subline cytotoxicity; KB-V1 MDR cells viability, CellTiter-Glo, 72 h; Potency, µM (highest dose often 46.1 µM), actives largely listed as cytotoxic; actives 3.4% (n = 400,000); AID 1347076; further: on the % scale 0 is the no-effect control and ±100 the full control effect; nearly all actives have a fitted effect of over 60% in size
#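 Cytotoxicity toward P-gp-expressing KB-V1 cells was determined as loss of CellTiter-Glo luminescence after 72 h at 37 degrees C. Compounds were tested in quantitative HTS format across a concentration range, with curves fitted to normalized data.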
# KB-3-1 tox: kills parental KB-3-1 adenocarcinoma cells; KB-3-1 viability, CellTiter-Glo ATP luminescence, 72 h; Potency, µM (titrated, usually from 46.1 µM), actives largely listed as cytotoxic; actives 1.4% (n = 400,000); further: on the % scale 0 is the no-effect control and ±100 the full control effect; nearly all actives have a fitted effect of over 60% in size
#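 Cells are dispensed, compounds pinned in, plates held at 37 °C for 72 h, then CellTiter-Glo is added and luminescence read after 10 minutes. Cell line: parental KB-3-1 in phenol-red-free DMEM, 10% FBS.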
# RORg inh: inhibitors of mouse ROR gamma transcriptional activity | P51450 | Drosophila S2 Gal4-RORgamma UAS-luciferase reporter, 20 h | Potency, µM (series often up to 53.6 µM), for the others: top-dose activity change, negative = inhibition, most hits filed as inhibitors | actives 5.4% (n = 310,000); further: on the % scale 0 is the no-effect control and ±100 the full control effect; nearly all actives have a fitted effect of over 60% in size
# Target sequence (P51450 whole entry, looked up, the tested form may be a part): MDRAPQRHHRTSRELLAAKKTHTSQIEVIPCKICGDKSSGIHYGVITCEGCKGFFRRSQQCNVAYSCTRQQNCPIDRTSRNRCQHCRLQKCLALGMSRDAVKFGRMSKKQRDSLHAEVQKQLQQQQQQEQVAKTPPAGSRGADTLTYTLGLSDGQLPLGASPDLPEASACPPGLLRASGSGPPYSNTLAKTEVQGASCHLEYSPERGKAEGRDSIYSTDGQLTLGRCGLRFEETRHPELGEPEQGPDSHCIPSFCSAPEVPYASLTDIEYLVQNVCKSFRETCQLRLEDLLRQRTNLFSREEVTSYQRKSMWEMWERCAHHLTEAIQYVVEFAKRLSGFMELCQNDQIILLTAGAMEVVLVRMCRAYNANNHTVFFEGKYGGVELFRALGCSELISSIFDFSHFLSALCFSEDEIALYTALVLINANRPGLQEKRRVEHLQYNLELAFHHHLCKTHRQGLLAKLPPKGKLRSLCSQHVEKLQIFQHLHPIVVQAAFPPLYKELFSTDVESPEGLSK
#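 Luciferase reporter read in Schneider cells carrying Gal4-RORγ (mouse) and UAS-Photinus luciferase; cells given compound 1 h before 700 uM copper sulfate induction, then incubated 20 h at ambient temperature.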
# MCF10A rerep: induces DNA re-replication in MCF 10a normal breast cells. MCF 10A DNA re-replication, Hoechst nuclear intensity, 48 h. Potency, µM (highest dose often 46.1 µM), without a hit: top-dose activity, positive = re-replication, actives largely listed as activators. actives 2.9% (n = 350,000). AID 624296; further: % of control where 0% means no effect; nearly all actives have a fitted effect of over 50% in size
# Active calls of the source: *; i = inactive; ? = inconclusive; . = not tested or not shown; [ ] = remark or other dose. Shown are actives, neighbours in structure and some others; about 10% of the full set was active somewhere. The call rests on the fitted dose curve; in most records, active means well fitted curve in the direction sought with a large enough effect; inconclusive means small, poorly fitted or top-dose-only effect, or another doubt; inactive means no such curve, though single readings can be large; an effect the other way counts as inactive or inconclusive. Potency means the concentration at half of the fitted maximal effect.
SMILES,SW480 rereplic,VP16 counter,KB-V1 cytotox,KB-3-1 tox,RORg inh,MCF10A rerep
c1ccc(-c2nc(-c3ccco3)n3ccccc23)cc1,?,?,i,i,?,21µM*
COCCn1c(SCC(=O)Nc2cccc(S(N)(=O)=O)c2)nc2cc(Cl)ccc2c1=O,?,4%,i,i,35%,?
O=C(Nc1ccccc1Oc1ccccc1)c1cccc([N+](=O)[O-])c1,-3%,-17%,18µM*,i,42%,10%
Cn1c(=O)oc2cc(S(=O)(=O)NCCC(=O)NCCc3ccc(Cl)cc3)ccc21,7%,.,i,16µM*,-1%[0.365 µM],4%
CCOC(=O)c1ccc(-c2ccc(/C=C(\C#N)C(=O)Nc3c(C)cccc3Cl)o2)cc1,.,.,i,i,.,.
Cc1ccc(-c2cnc(C(O)c3cc(C)cc(C)c3)[nH]2)cc1 (configuration not stated),.,.,i,i,.,.
COC(=O)c1ccc(-n2c(/C=C\c3cccc(Br)c3)nc3ccccc3c2=O)cc1,.,.,?,13µM*,.,.
N#CC1=C(N)SC(N)=C(C#N)C1C1C=CCCC1 (configuration not stated),-6%,?,i,i,?,2%
Cc1ccc(NC(=O)N2CCN(c3nnc(C)c4c(C)n(-c5ccccc5)nc34)CC2)c(Cl)c1,.,.,i,i,.,.
Cc1[nH]c2ccccc2c1C(=O)COC(=O)c1c(-c2ccccc2Cl)noc1C,2%,?,i,i,35%,?
Cc1cc(/C=C2\C(=N)N3N=C(c4ccco4)SC3=NC2=O)c(C)n1Cc1ccccc1,-1%,5%,i,?,-44%,21µM*
COC(=O)Cc1ccc(NC(=O)c2ccc3c(c2)C(=O)N(Cc2cccnc2)C3=O)cc1,-5%,?,i,i,15%,11%
COc1cccc([C@@H]2Oc3ccc(Br)cc3C(=O)[C@H]2OC(=O)NCCOc2ccccc2)c1,.,0%,.,.,-1%,.
COc1cccc(C(=O)N2CC(=O)Nc3ccc(C)cc3C2c2ccc(F)cc2)c1OC (configuration not stated),.,.,i,i,.,.
O=C(Cc1cccs1)Nc1nnc(SCC(=O)N2CCCCC2)s1,2%,-2%,i,i,5%,-12%
COC(=O)c1ccccc1-c1ccc(/C=N/Nc2nc(N3CCCC3)nc(N3CCCC3)n2)o1,?,?,?,i,?,?
Cc1ccc(N2C(=O)CSC23C(=O)N(Cc2ccccc2F)c2ccccc23)cc1F (configuration not stated),.,.,10µM*,?,.,.
CC(=O)NC(CSC(CC(=O)c1ccco1)c1ccc(C)cc1)C(=O)O (configuration not stated),?,?,i,i,?,21µM*
CCCCC(=O)Nc1nn(CC(C)C)c2nc3ccccc3cc12,?,4%,16µM*,i,-4%,?
Cc1ccc2ccccc2c1[N+](=O)[O-],.,-5%,.,.,4%,.
CC1(O)C(=O)C=C2C=C3CCCN3C=C2C1=O (configuration not stated),.,0%[10 µM],.,.,3%[10 µM],.
COc1ccc(NC(=O)/C(C#N)=C/c2ccc(Sc3nncn3C)c([N+](=O)[O-])c2)cc1,?,22µM*,i,?,-40%,?
Cc1cccc(C)c1NC(=S)NC(=O)c1ccccc1F,-2%,6.3µM*,?,i,4.5µM*,21%
NNc1nc2ccc(F)cc2s1,3%,?,?,i,?,?
CCOC(=O)c1c(NC(=O)Nc2ccc(C)cc2)sc2c1CCN(C)C2,18µM*,24%,i,i,-24%,?
SMILES,SW480 rereplic,VP16 counter,KB-V1 cytotox,KB-3-1 tox,RORg inh,MCF10A rerep
CC(NC(=S)NCc1ccccc1)C12CC3CC(CC(C3)C1)C2 (configuration not stated),-17%,?,i,i,2.8µM*,13%
C/C(=N/NC(=O)c1ccc2c(c1)OCO2)c1ccc(Br)s1,-7%,?,i,i,2.8µM*,1%
O=C(NNc1nc(-c2ccccc2)c2cc(Br)ccc2n1)c1ccc(S(=O)(=O)N2CCCCC2)cc1,15%,-14%,3.3µM*,i,-43%,0%
O=C(CSc1ccc(Cl)cc1)N1CCN(c2ncc(C(F)(F)F)cc2Cl)CC1,20%,?,15µM*,i,?,?
COc1ccc(-c2cc(C(C)=O)c(C)n2CCC(=O)NCc2ccc(F)cc2)cc1,.,.,i,i,.,.
CCN(c1ccccc1)c1cc(NC)[n+](C)c(C)n1,.,-2%,.,.,19%,.
O=C(NNc1cc(N2CCCC2)nc(N2CCCC2)n1)c1ccc([N+](=O)[O-])cc1,-3%,3.2µM*,?,i,1.4µM*,0%
COc1ccc(-c2nn(-c3ccccc3)cc2C(=O)OCC(=O)c2ccc(C)c([N+](=O)[O-])c2)cc1,1%,18µM*,?,i,?,?
O=C(/C=C/c1cccs1)Nc1cccc(NC(=O)/C=C/c2cccs2)n1,-1%,-25%,23µM*,23µM*,?,18µM*
CC(C)CN1CCN(CC#Cc2ccccc2)CC1CCO (configuration not stated),-22%,4%,i,i,-3%,0.65µM*
CCOc1ccc(N2C(=O)CC(Sc3nc(C)cc(C)c3C#N)C2=O)cc1 (configuration not stated),-2%,7%,?,i,-5%,2%
COc1ccc(Cl)cc1NC(=S)Nc1ccccc1F,0%,?,i,i,?,2%
CC[N+](CC)(CC#Cc1ccccc1)CC#Cc1ccccc1,15%,3%,i,8.2µM*,30%,5%
Nc1ncccc1OCc1cccc(C(F)(F)F)c1,7%,-4%,?,?,-10%,-10%
Cc1cccc(NC(=O)c2nc[nH]c2C(=O)N[C@@H](Cc2ccccc2)C(=O)OC(C)(C)C)c1,-8%,7.1µM*,?,?,3.2µM*,3.7µM*
CC(=O)Nc1ccc(S(=O)(=O)NCc2ccncc2)cc1,-2%,2µM*,i,i,7.1µM*,14%
S=c1[nH]nc(-c2cccc(Cl)c2)n1/N=C/c1ccc(-c2ccccc2Br)o1,-4%,-9%,i,?,0.79µM*,12%
